Measurements: paper PMC7862700, “An all-to-all approach to the identification of sequence-specific readers for epigenetic DNA modifications on cytosine”

Legend:
Assay in all cases: DAPPL (digital affinity profiling via proximity ligation, sequencing); 10 mM Tris-HCl pH 7.5, 50 mM NaCl, 1 mM DTT, 4% glycerol, room temperature, 30 min; GST-TFs on glutathione beads, 16-mer random dsDNA library, 0.1% formaldehyde crosslink after washing; high values mean tight binding
FEV = biological target: T1, FEV (Homo sapiens, UniProt Q99581 1-238); conditions: protein: recombinant; tags: N-terminal GST; dsDNA, one strand shown
T1 sequence: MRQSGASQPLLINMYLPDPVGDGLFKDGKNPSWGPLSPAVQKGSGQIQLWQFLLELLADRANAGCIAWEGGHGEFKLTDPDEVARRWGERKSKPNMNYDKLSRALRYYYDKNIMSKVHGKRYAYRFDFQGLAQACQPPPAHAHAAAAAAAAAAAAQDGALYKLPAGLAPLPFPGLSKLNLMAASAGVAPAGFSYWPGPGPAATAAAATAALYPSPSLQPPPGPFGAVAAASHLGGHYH
Method in brief: (§1)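 Binding signal is given per hexamer as its read frequency for a factor divided by its frequency in the tag-only sample. GST-fused human transcription factors were expressed in yeast, captured on glutathione beads, barcoded with DNA and pooled with that sample, then incubated with 200 nmole of a 16-mer random double-stranded DNA library in Tris/NaCl/DTT/glycerol buffer for 30 min at room temperature. The pools were then washed, crosslinked, proximity-ligated, amplified by PCR and sequenced on an Illumina NextSeq500.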

ETV5 = ETV5 (Homo sapiens, UniProt P41161 1-510); conditions: protein: recombinant; tags: N-terminal GST; dsDNA, one strand shown
Sequence of ETV5 (P41161 whole entry): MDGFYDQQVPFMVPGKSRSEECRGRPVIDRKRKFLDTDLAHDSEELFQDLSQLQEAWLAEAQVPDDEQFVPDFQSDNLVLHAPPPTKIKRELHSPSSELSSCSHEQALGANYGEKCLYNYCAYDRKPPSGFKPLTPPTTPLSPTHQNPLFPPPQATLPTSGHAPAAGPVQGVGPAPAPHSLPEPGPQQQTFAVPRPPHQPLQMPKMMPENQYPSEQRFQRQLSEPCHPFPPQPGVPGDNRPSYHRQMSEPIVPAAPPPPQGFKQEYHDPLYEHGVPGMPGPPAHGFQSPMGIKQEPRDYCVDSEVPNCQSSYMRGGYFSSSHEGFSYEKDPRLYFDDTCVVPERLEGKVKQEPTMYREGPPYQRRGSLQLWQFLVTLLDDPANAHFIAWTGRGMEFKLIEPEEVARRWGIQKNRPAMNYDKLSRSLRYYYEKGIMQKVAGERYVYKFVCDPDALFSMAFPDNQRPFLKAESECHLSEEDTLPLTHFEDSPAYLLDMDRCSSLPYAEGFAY
Method in brief: as §1

HSF1 = HSF1 (Homo sapiens, UniProt Q00613 1-529); conditions: protein: recombinant; tags: N-terminal GST; chain copies: 3; dsDNA, one strand shown
Sequence of HSF1 (Q00613 whole entry): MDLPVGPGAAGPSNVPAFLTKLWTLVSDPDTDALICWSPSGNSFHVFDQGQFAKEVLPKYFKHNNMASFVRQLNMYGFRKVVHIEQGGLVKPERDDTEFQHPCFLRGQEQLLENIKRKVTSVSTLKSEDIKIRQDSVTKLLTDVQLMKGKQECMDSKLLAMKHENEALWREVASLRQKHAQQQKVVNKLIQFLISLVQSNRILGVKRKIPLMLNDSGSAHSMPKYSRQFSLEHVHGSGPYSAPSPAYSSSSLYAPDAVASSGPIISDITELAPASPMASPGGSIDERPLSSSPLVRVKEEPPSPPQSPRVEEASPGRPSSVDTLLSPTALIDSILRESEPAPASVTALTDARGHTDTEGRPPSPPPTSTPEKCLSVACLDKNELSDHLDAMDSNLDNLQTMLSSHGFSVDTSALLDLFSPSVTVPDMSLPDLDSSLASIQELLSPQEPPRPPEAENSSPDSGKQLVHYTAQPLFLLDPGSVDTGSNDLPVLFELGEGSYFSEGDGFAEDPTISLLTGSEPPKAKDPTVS
Method in brief: as §1

SPIC = biological target: T2, SPIC (Homo sapiens, UniProt Q8N5J4 1-248); conditions: protein: recombinant; tags: N-terminal GST; dsDNA, one strand shown
T2 sequence: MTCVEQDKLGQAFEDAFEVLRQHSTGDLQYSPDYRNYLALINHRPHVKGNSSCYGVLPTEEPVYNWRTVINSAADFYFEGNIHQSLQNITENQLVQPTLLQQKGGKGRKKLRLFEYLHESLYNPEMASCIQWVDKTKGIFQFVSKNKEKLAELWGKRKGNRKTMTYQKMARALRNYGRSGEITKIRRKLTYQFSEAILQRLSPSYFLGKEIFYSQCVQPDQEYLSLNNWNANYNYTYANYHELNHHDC
Method in brief: as §1

ELF4 = ELF4 (Homo sapiens, UniProt Q99607 1-663); conditions: protein: recombinant; tags: N-terminal GST; dsDNA, one strand shown
Sequence of ELF4 (Q99607 whole entry): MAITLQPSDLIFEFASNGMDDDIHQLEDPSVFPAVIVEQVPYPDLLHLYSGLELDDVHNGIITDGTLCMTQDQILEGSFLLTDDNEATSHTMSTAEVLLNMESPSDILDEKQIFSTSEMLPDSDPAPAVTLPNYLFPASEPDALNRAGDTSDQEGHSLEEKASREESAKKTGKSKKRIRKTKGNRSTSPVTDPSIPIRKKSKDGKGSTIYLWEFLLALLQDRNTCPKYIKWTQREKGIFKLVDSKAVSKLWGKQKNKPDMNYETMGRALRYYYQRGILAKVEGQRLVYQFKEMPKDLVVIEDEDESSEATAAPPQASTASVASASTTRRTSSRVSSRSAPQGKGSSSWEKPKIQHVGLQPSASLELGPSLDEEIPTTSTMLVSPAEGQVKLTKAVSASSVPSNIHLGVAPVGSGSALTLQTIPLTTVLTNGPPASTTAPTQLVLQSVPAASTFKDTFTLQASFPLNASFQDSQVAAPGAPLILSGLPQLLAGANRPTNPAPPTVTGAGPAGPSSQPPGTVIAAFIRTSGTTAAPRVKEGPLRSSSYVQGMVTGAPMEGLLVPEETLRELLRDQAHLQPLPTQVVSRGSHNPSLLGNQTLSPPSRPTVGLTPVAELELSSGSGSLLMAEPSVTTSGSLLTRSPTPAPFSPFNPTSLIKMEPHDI
Method in brief: as §1

ELK4 = biological target: T3, ELK4 (Homo sapiens, UniProt P28324-2 1-405); conditions: protein: recombinant; tags: N-terminal GST; dsDNA, one strand shown
T3 sequence: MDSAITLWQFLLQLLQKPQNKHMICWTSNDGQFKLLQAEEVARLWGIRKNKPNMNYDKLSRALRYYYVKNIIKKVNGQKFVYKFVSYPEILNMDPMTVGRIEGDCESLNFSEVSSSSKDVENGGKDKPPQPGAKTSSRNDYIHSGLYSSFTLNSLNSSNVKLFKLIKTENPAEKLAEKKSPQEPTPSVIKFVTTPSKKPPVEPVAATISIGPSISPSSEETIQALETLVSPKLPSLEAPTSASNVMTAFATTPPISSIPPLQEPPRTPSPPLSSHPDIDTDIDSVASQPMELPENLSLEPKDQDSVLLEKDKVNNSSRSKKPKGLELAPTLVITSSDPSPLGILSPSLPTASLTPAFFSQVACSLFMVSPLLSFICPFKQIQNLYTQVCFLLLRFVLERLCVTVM
Method in brief: as §1

ETV2 = biological target: T4, ETV2 (Homo sapiens, UniProt O00321 1-342); conditions: protein: recombinant; tags: N-terminal GST; dsDNA, one strand shown
T4 sequence: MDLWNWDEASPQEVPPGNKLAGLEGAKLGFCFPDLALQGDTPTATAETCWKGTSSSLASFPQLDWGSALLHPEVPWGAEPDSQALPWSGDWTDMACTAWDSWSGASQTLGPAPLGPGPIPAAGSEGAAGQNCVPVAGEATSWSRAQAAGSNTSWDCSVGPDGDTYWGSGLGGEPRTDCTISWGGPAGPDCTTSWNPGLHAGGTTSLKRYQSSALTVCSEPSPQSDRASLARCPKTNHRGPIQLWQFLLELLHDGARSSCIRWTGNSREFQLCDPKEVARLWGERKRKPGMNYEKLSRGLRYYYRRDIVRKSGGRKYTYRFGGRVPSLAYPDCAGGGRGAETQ
Method in brief: as §1

ELF3 = biological target: T5, ELF3 (Homo sapiens, UniProt P78545 1-371); conditions: protein: recombinant; tags: N-terminal GST; dsDNA, one strand shown
T5 sequence: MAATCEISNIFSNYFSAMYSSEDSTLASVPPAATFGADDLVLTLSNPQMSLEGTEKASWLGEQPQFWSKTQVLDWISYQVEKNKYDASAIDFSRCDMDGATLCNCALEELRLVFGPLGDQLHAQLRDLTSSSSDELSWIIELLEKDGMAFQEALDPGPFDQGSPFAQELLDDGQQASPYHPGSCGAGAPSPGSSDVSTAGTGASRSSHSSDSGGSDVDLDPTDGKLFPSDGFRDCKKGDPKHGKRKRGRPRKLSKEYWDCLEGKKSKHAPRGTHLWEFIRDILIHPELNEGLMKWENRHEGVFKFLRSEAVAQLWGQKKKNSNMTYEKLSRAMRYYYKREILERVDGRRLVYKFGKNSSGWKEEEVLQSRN
Method in brief: as §1

CRX = CRX (Homo sapiens, UniProt O43186 1-299); conditions: protein: recombinant; tags: N-terminal GST; dsDNA, one strand shown
Sequence of CRX (O43186 whole entry): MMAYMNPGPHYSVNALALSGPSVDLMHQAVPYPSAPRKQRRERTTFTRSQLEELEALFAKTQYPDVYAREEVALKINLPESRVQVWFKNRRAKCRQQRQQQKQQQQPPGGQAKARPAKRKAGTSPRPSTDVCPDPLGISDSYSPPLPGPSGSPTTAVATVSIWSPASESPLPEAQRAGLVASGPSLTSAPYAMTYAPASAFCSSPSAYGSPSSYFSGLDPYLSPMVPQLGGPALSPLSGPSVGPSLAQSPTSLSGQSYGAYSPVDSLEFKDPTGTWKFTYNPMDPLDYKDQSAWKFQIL
Method in brief: as §1

ETV1 = ETV1 (Homo sapiens, UniProt P50549 1-477); conditions: protein: recombinant; tags: N-terminal GST; dsDNA, one strand shown
Sequence of ETV1 (P50549 whole entry): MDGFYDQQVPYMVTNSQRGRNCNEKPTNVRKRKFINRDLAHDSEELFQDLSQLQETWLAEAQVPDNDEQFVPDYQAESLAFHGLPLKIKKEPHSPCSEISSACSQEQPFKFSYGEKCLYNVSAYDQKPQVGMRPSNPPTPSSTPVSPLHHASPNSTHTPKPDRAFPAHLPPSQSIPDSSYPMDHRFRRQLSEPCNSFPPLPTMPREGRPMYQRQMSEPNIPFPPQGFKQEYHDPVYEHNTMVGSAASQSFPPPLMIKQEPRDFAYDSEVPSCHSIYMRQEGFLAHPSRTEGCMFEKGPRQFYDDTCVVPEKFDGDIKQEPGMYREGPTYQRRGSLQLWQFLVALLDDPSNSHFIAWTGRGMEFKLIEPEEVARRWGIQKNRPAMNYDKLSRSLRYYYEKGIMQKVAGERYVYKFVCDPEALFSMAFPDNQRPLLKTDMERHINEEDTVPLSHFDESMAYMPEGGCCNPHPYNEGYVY
Method in brief: as §1

ERF = biological target: T6, ERF (Homo sapiens, UniProt P50548 1-548); conditions: protein: recombinant; tags: N-terminal GST; dsDNA, one strand shown
T6 sequence: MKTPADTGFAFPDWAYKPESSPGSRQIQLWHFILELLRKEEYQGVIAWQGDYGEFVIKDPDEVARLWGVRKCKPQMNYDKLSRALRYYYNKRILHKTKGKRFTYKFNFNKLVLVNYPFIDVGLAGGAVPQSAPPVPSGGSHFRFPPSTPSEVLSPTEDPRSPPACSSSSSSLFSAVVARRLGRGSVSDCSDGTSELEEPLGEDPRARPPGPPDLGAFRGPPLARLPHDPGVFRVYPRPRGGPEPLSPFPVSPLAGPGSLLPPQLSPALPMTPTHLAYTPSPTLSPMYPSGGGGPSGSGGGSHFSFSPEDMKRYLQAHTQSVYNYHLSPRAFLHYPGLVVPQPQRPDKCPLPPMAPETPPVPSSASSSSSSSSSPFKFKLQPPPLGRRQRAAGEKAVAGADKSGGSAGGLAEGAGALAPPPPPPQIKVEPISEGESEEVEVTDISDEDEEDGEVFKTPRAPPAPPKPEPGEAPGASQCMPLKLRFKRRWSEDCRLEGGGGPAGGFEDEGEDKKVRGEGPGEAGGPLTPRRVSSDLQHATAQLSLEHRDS
Method in brief: as §1

ETV3L = biological target: T7, ETV3L (Homo sapiens, UniProt Q6ZN32 1-361); conditions: protein: recombinant; tags: N-terminal GST; dsDNA, one strand shown
T7 sequence: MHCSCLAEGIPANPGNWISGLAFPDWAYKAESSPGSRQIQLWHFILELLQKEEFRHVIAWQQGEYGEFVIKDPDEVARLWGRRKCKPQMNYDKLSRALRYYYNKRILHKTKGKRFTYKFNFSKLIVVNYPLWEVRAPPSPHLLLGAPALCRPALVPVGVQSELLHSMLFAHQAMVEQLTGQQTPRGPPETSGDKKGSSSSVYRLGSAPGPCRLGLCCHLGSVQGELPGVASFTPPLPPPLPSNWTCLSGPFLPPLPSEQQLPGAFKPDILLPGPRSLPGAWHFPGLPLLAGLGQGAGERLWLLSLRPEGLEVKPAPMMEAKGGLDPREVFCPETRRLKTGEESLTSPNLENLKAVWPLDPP
Method in brief: as §1

ETS2 = biological target: T8, ETS2 (Homo sapiens, UniProt P15036 1-469); conditions: protein: recombinant; tags: N-terminal GST; dsDNA, one strand shown
T8 sequence: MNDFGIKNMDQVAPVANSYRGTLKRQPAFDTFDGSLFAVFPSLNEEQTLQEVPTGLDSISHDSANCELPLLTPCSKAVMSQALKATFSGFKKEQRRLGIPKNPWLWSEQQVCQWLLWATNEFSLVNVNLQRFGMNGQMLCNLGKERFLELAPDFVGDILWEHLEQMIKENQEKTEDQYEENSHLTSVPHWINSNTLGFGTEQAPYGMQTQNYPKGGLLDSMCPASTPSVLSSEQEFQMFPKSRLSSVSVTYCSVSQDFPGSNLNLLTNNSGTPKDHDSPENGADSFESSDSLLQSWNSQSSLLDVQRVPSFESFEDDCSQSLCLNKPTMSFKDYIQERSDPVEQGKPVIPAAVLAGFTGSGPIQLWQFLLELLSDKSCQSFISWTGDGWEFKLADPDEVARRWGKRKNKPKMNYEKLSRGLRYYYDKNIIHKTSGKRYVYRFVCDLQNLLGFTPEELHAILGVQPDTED
Method in brief: as §1

SPDEF = biological target: T9, SPDEF (Homo sapiens, UniProt O95238 1-335); conditions: protein: recombinant; tags: N-terminal GST; dsDNA, one strand shown
T9 sequence: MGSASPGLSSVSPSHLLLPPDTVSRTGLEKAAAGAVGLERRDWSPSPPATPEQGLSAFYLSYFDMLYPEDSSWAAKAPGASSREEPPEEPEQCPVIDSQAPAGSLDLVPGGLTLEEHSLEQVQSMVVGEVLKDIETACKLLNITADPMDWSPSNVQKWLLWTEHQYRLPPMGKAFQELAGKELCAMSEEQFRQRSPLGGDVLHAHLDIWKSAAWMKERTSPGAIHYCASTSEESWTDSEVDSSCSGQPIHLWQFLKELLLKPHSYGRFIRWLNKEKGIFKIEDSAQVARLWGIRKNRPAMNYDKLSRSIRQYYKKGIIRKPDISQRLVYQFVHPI
Method in brief: as §1

ETV7 = biological target: T10, ETV7 (Homo sapiens, UniProt Q9Y603 1-341); conditions: protein: recombinant; tags: N-terminal GST; dsDNA, one strand shown
T10 sequence: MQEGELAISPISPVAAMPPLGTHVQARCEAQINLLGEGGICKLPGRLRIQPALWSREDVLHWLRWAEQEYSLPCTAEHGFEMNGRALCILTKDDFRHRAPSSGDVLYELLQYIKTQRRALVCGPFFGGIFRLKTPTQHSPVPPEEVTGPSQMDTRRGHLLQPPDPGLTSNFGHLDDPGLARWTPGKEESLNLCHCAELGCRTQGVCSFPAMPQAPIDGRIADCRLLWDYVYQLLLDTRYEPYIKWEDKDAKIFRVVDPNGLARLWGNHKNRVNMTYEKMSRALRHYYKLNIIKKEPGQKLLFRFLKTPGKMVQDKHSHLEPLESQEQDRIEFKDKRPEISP
Method in brief: as §1

ELF5 = biological target: T11, ELF5 (Homo sapiens, UniProt Q9UKW6-2 1-255); conditions: protein: recombinant; tags: N-terminal GST; dsDNA, one strand shown
T11 sequence: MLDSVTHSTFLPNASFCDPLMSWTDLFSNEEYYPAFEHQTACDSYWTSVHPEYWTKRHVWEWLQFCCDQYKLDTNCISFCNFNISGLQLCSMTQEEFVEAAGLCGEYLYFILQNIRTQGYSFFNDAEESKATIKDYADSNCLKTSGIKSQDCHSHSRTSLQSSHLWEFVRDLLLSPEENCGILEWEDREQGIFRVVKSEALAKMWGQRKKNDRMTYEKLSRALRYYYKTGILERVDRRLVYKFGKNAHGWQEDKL
Method in brief: as §1

ETV3 = biological target: T12, ETV3 (Homo sapiens, UniProt P41162-2 1-143); conditions: protein: recombinant; tags: N-terminal GST; dsDNA, one strand shown
T12 sequence: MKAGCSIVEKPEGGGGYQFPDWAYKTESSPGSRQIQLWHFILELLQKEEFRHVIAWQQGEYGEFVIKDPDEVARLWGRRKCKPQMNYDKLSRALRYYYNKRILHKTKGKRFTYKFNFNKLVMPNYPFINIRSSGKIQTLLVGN
Method in brief: as §1

ETV6 = ETV6 (Homo sapiens, UniProt P41212 1-452); conditions: protein: recombinant; tags: N-terminal GST; dsDNA, one strand shown
Sequence of ETV6 (P41212 whole entry): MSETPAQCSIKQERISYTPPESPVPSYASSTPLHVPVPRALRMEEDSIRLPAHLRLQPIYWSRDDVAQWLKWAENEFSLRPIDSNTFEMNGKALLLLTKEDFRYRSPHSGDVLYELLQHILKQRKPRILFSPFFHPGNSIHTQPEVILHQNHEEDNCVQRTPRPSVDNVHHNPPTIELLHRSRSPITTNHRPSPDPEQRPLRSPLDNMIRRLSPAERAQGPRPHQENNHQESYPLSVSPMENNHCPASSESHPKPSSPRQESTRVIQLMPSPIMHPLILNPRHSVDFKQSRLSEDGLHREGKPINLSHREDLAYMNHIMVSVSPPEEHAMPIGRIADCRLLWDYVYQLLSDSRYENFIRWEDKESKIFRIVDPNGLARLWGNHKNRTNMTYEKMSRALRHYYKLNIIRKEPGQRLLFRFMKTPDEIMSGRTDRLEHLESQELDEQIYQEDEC
Method in brief: as §1

Sequence: CCTCCG
- binding signal (FEV): 1.45 fold enrichment (6-mer frequency, TF over GST control)
- binding signal (ETV5): 1.34 fold enrichment (6-mer frequency, TF over GST control)
- binding signal (HSF1): 1.01 fold enrichment (6-mer frequency, TF over GST control)
- binding signal (SPIC): 1.62 fold enrichment (6-mer frequency, TF over GST control)
- binding signal (ELF4): 1.38 fold enrichment (6-mer frequency, TF over GST control)
- binding signal (ELK4): 1.36 fold enrichment (6-mer frequency, TF over GST control)
- binding signal (ETV2): 1.33 fold enrichment (6-mer frequency, TF over GST control)
- binding signal (ELF3): 1.32 fold enrichment (6-mer frequency, TF over GST control)
- binding signal (CRX): 1.07 fold enrichment (6-mer frequency, TF over GST control)
- binding signal (ETV1): 1.4 fold enrichment (6-mer frequency, TF over GST control)
- binding signal (ERF): 1.41 fold enrichment (6-mer frequency, TF over GST control)
- binding signal (ETV3L): 1.65 fold enrichment (6-mer frequency, TF over GST control)
- binding signal (ETS2): 1.31 fold enrichment (6-mer frequency, TF over GST control)
- binding signal (SPDEF): 1.36 fold enrichment (6-mer frequency, TF over GST control)
- binding signal (ETV7): 1.2 fold enrichment (6-mer frequency, TF over GST control)
- binding signal (ELF5): 1.35 fold enrichment (6-mer frequency, TF over GST control)
- binding signal (ETV3): 1.3 fold enrichment (6-mer frequency, TF over GST control)
- binding signal (ETV6): 1.31 fold enrichment (6-mer frequency, TF over GST control)
